The nature of test [1]: qHTS assay to identify small molecule agonists of the estrogen receptor alpha (ER-alpha) signaling pathway in the presence of an antagonist - cell viability counter screen (AID 1259386).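 Further: cells exposed to compounds for 22 h at 37 °C before the viability read; nearly all actives have a fitted effect of over 30% in size.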 Further: potency means the concentration at half of the fitted maximal effect. The gist of the method: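 Cell viability in VM7Luc4E2 cells (endogenous full-length ER-alpha) measured by CellTiter-Fluor fluorescence in the same wells as the luciferase screen. Cells pre-cultured 5 days in charcoal-stripped serum, then treated 22 h with compounds at 15 concentrations plus 10.0nM ICI-182,780.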
In general terms: Quantitative high-throughput screening tests each substance at several concentrations.

Test [2] addresses Progesterone receptor (Homo sapiens) (UniProt P06401). Kind of test: qHTS assay to identify small molecule agonists of the progesterone receptor (PR) signaling pathway (AID 1346784; calls by dose curve; further: nearly all actives have a fitted effect of over 30% in size). The gist of the method:
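Reporter assay, GripTite PR-UAS-bla HEK 293T cells: 16 hr exposure to DMSO-dissolved compounds at 37C, 5% CO2, in steroid-depleted (2% charcoal-stripped FBS) medium; beta-lactamase measured by FRET fluorescence.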

Test [3] shares this target. Briefly: qHTS assay to identify small molecule antagonists of the progesterone receptor (PR) signaling pathway (AID 1346795; active means well fitted inhibition curve with a large enough effect in the signal ratio in the repeat runs, not every such curve was filed as active; the % refers to the signal ratio). An outline of the steps:
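Stimulus R5020 at 1 nM final; cells HEK293T PR-UAS-bla; medium with 2% charcoal-stripped FBS; compound exposure 16 hr at 37C, 5% CO2; detection by FRET beta-lactamase substrate, 2 hr, room temperature.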

Test [4] in a line: qHTS assay to identify small molecule antagonists of the progesterone receptor (PR) signaling pathway - cell viability counter screen (AID 1346798). Further: series mostly up to about 92 µM; nearly all actives have a fitted effect of over 50% in size. An outline of the steps: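 In the same plates used for the beta-lactamase readout, cell viability of compound- and R5020-treated PR-UAS-bla HEK293T cells (16 hr, 37C) was assessed by CellTiter-Glo luminescence.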
Test [5] can be described thus: qHTS assay to identify small molecule agonists of the progesterone receptor (PR) signaling pathway - cell viability counter screen (AID 1346799; calls by dose curve; further: nearly all actives have a fitted effect of over 45% in size). An outline of the steps:
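Multiplexed viability read: CellTiter-Glo luminescence, 30 min RT, following LiveBLAzer FRET measurement on PR-UAS-bla HEK293T cells exposed to compounds 16 hr.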

A short description of test [6]: qHTS assay to identify small molecule antagonists of the TGF-beta/Smad signaling pathway - cell viability counter screen (AID 1346824). Further: nearly all actives have a fitted effect of over 50% in size. An outline of the steps:
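Cytotoxicity counter-screen run in the same wells as the beta-lactamase Smad reporter read: CellTiter-Glo luminescence after 30 min at room temperature. HEK 293T SBE-bla cells had 5 hr compound exposure at 37 C with TGF-beta1 (0.25 ng/mL stock).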

The nature of test [7]: qHTS assay to identify small molecule agonists of the TGF-beta/Smad signaling pathway - cell viability counter screen (AID 1346829). Further: top concentration of the series differs between compounds; nearly all actives have a fitted effect of over 45% in size. An outline of the steps: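 Compound-treated SBE-bla HEK 293T cells (5 hr, 37 C) were assessed for viability with CellTiter-Glo in parallel with the reporter read.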
Test [8] is described as follows: qHTS assay to identify small molecule agonists of the TGF-beta/Smad signaling pathway (AID 1346859; active means well fitted activation curve with a large enough effect in the signal ratio in the repeat runs, not every such curve was filed as active; the % refers to the signal ratio; further: series mostly up to about 77 µM). An outline of the steps: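 Screening used HEK 293T SBE-bla cells at 4,000/well. Test agents: 5 hr, 37 C. Detection: FRET substrate, 2 hr RT, then excitation 405 nm with emissions at 460 and 530 nm.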
Test [9] concerns the target Thyrotropin-releasing hormone receptor (Homo sapiens) (UniProt P34981). Briefly: qHTS assay to identify small molecule agonists of the thyrotropin-releasing hormone receptor (TRHR) signaling pathway (AID 1346891; calls by dose curve; further: series mostly up to about 58 µM). An outline of the steps: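 Readout was intracellular calcium fluorescence in TRHR-Hek293 cells. Cells were incubated 18 h, dye-loaded 2 h at 37 °C, and treated with compound in agonist mode.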

A short description of test [10]: Human pregnane X receptor (PXR) small molecule agonists, qHTS cell viability counter screen (AID 1346977). Further: nearly all actives have a fitted effect of over 50% in size. Further: potency means the concentration at half of the fitted maximal effect. The gist of the method:
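In each well, the PXR reporter HepG2 line was checked for viability: CellTiter-Fluor reagent added 23hr post-dosing, fluorescence read after 1hr incubation at 37C.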

Test [11] is described as follows: Caspase-3/7 induction in HepG2 cells by small molecules, qHTS assay (AID 1346978). Further: nearly all actives have a fitted effect of over 15% in size. The gist of the method: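 Caspase-3/7 induction was measured by Caspase-Glo 3/7 luminescence (30 min, room temperature) after a 17 hr compound exposure of wild-type HepG2 cells seeded at 2,000 per well and pre-incubated 5 hr.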
A short description of test [12]: Caspase-3/7 induction in CHO-K1 cells by small molecules, qHTS cell viability counter screen (AID 1346979). Further: nearly all actives have a fitted effect of over 35% in size. Further: potency means the concentration at half of the fitted maximal effect. An outline of the steps:
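Following a 5hr settling period, CHO-K1 cells at 1,500 per well received DMSO-dissolved compounds. Cell viability was quantified 16hr later by CellTiter-Fluor fluorescence, measured after 1hr with reagent at 37C.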

The nature of test [13]: Caspase-3/7 induction in CHO-K1 cells by small molecules, qHTS assay (AID 1346980). Further: nearly all actives have a fitted effect of over 15% in size. The gist of the method:
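Luminescent Caspase-Glo 3/7 read (30min, room temperature) quantified apoptosis induction. Cells were wild-type CHO-K1, treated with compound for 17hr at 37 C and 5% CO2.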

Test [14] is described as follows: Caspase-3/7 induction in HepG2 cells by small molecules, qHTS cell viability counter screen (AID 1346981). Further: nearly all actives have a fitted effect of over 30% in size. Further: potency means the concentration at half of the fitted maximal effect. The gist of the method: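 Wild-type HepG2 cells, 2,000/well, settled 5 hr at 37 C, 5% CO2 before compound addition. Viability read by CellTiter-Fluor fluorescence, reagent added after 16 hr compound exposure, then 1 hr at 37C, in the same wells as the caspase read.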

In test [15] the target is Nuclear receptor subfamily 1 group I member 2 (Homo sapiens) (UniProt O75469). Kind of test: Human pregnane X receptor (PXR) small molecule agonists, qHTS assay (AID 1346982). Further: nearly all actives have a fitted effect of over 35% in size. Further: potency means the concentration at half of the fitted maximal effect. An outline of the steps:
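PXR-Luc HepG2 reporter cells (CYP3A4-driven luciferase) in 5% charcoal-stripped FBS medium, plated 5 h before compound addition, then treated 24 h at 37C. Luciferase read by ONE-Glo luminescence after 30 min at room temperature.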

Test [16] deals with Nuclear receptor subfamily 1 group I member 2 (Rattus norvegicus) (UniProt Q9R1A7). Kind of test: Rat pregnane X receptor (rPXR) activation by small molecules, qHTS assay (AID 1346983). Further: nearly all actives have a fitted effect of over 20% in size. The note with it: rPXR luciferase reporter cells, One-Glo luminescence, 24 h; max activation: stronger effect = higher value. An outline of the steps:
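Luminescent readout (One-Glo luciferase, 30 min room temperature) followed 24 hr compound treatment at 37 C of rPXR cells plated 2,000 per well and preincubated 5hr; qHTS format with compounds delivered in DMSO.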

Test [17] has as its target Nuclear receptor subfamily 1 group I member 2 (Homo sapiens) (UniProt O75469). Briefly: CYP3A4 induction through human pregnane X receptor (PXR) by small molecules, qHTS assay (AID 1346984). Further: nearly all actives have a fitted effect of over 40% in size. The gist of the method: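 DPX-2 HepG2 cells carrying a PXR response element and CYP3A4-promoter luciferase construct, treated with compounds 24 hr at 37C. Then P450-Glo CYP3A4 Luciferin-IPA substrate (3uM final) for 3 hr at 37C, One-Glo added, luminescence read.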

Test [18] shares this target. Briefly: Human pregnane X receptor (PXR) activation by small molecules, qHTS assay (AID 1346985). Further: nearly all actives have a fitted effect of over 40% in size. The gist of the method:
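DPX-2 cells (HepG2 co-transfected with a PXR response element and a CYP3A4-promoter luciferase construct) were seeded at 2,000 per well, rested 5 hr at 37C, then exposed to DMSO-dissolved compounds for 24 hr. Activation was read as luciferase luminescence.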

The target of test [19] is Cytochrome P450 2D6 (Homo sapiens) (UniProt P10635). Briefly: Cytochrome P450 Family 2 Subfamily D Member 6 (CYP2D6) small molecule antagonists: luciferase reporter qHTS assay (AID 1671196). Further: series mostly up to about 120 µM; nearly all actives have a fitted effect of over 50% in size. An outline of the steps: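 Cell-free P450-Glo system: CYP2D6 with proluciferin substrate was pre-incubated with compound for 10 min, then reacted with NADPH regeneration for 1 h at room temperature. Luciferin product was detected after 20 min, and data were reported as relative luminescence units.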
Sequence of Cytochrome P450 2D6 (Homo sapiens) (P10635 whole entry, looked up): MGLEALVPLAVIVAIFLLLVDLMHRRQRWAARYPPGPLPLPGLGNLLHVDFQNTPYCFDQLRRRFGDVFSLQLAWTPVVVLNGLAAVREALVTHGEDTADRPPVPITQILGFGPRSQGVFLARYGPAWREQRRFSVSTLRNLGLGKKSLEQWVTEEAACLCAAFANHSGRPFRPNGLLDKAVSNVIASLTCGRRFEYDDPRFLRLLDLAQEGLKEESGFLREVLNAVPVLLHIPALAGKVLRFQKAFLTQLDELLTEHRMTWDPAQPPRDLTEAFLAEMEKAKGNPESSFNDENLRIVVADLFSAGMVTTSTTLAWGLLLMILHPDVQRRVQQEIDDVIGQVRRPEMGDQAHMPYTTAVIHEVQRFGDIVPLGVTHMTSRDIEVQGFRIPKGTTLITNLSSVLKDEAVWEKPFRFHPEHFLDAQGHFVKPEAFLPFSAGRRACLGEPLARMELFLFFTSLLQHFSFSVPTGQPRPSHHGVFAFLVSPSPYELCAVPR
On the technique in general: Reporter assays use an easily measured gene product as a stand-in for the process of interest.

Test [20] addresses Thyrotropin-releasing hormone receptor (Homo sapiens) (UniProt P34981). Kind of test: qHTS assay to identify small molecule antagonists of the thyrotropin-releasing hormone receptor (TRHR) signaling pathway (AID 1346877; active means well fitted inhibition curve with a large enough effect in the repeat runs, not every such curve was filed as active; further: series mostly up to about 51 µM). An outline of the steps: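 TRHR-expressing HEK293 cells loaded with calcium dye for 2 h at 37 C; compounds pre-incubated 5 min at room temperature before TRH challenge at 1 nM final. Intracellular calcium fluorescence read kinetically for 3 min; 15 concentrations in triplicate.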

Several values for one entry are separate records, joined by “and”; a condition that tells them apart may be missing. Identical values can stand only once. Results filed as inconclusive are left out. More than one record can exist for a structure, and the calls need not agree. Activity calls are given as the source filed them. Unless noted, the call rests on the fitted dose curve; in most records, active means well fitted curve in the direction sought with a large enough effect in the repeat runs; inconclusive means weak or mixed curves; inactive means no such curve, though single readings can be large; an effect the other way counts as inactive or inconclusive.
On the % scale 0 is the no-effect control and ±100 the full control effect.

Sequence of Nuclear receptor subfamily 1 group I member 2 (Homo sapiens) (O75469 whole entry, looked up): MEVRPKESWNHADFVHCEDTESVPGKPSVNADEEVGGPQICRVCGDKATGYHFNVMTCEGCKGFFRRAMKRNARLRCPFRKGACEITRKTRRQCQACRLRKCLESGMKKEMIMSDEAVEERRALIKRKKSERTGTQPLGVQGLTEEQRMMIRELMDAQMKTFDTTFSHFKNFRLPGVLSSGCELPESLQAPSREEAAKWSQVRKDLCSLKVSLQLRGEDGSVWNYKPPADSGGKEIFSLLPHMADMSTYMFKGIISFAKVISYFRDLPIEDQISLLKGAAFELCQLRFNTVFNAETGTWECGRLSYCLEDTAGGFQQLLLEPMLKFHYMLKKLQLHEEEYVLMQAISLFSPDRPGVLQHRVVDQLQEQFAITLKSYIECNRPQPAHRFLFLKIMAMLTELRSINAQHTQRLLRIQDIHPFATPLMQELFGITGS
Sequence of Thyrotropin-releasing hormone receptor (Homo sapiens) (P34981 whole entry, looked up): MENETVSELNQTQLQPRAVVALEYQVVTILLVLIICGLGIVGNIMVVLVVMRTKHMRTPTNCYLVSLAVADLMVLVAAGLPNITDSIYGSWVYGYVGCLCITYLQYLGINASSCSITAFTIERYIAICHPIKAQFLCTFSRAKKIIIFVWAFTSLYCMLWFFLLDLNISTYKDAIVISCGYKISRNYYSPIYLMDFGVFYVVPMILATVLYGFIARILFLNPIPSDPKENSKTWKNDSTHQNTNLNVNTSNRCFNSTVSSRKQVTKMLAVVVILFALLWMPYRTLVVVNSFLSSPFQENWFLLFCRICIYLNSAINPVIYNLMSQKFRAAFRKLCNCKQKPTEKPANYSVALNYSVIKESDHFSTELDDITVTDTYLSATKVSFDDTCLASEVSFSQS
Sequence of Nuclear receptor subfamily 1 group I member 2 (Rattus norvegicus) (Q9R1A7 whole entry, looked up): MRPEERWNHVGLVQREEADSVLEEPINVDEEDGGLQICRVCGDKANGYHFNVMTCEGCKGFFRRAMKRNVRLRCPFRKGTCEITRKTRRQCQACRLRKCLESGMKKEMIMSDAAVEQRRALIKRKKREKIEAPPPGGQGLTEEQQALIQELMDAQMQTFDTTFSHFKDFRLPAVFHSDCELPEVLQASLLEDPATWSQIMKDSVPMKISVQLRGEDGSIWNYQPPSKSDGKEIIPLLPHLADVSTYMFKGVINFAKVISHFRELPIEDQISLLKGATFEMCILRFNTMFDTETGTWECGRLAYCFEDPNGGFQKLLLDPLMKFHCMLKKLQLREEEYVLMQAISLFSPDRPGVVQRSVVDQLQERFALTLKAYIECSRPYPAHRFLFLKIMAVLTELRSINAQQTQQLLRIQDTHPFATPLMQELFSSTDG
Sequence of Progesterone receptor (Homo sapiens) (P06401 whole entry, looked up): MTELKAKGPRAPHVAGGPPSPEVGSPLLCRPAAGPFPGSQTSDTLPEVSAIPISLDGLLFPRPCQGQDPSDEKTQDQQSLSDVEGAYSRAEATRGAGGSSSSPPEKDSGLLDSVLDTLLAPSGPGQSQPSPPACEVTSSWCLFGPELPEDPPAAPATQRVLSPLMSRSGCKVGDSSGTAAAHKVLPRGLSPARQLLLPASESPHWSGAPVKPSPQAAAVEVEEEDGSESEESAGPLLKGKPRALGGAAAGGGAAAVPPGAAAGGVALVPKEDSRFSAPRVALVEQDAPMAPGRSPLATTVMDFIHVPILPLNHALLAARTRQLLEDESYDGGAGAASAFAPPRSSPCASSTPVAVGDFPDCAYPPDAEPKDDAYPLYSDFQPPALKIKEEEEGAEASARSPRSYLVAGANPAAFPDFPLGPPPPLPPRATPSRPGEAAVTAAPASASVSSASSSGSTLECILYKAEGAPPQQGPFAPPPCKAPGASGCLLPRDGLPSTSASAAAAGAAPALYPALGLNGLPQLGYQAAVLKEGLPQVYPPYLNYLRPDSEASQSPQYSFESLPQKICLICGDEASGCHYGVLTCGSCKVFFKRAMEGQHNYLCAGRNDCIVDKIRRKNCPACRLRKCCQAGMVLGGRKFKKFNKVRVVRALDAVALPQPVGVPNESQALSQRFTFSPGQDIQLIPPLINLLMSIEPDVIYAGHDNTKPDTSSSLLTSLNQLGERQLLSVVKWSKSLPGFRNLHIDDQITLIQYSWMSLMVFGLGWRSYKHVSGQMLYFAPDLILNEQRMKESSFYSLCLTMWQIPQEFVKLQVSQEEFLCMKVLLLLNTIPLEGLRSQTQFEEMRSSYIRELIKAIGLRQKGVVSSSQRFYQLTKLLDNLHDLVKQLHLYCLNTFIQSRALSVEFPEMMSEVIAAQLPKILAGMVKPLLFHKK

As for `Cc1c(N(C)CS(=O)(=O)O)c(=O)n(-c2ccccc2)n1C`, the Potency entry in test [1], in test [2], in test [3], in test [4], in test [5] and in [6] was “inactive” in each case. The Potency entry in test [7], in test [9], in test [10], in test [11], in test [12] and in test [14] was “inactive” throughout. Moreover, the Potency result in test [15], in test [17], in test [18] and in test [19] was “inactive” in each case. Also, the compound was classed as inactive in test [8] and in test [13]. In [16], the max activation is -2.23% (inactive).
In the case of `CC(C)(C)NCC(O)c1ccc(O)c(CO)c1` (centres undefined), the Potency result in test [1], in test [2], in test [3], in [4], in test [5] and in [6] was “inactive” throughout. The Potency entry in test [7], in test [9], in test [10], in test [12], in test [14] and in [15] was “inactive” each time. Besides, the Potency result in test [19] is “inactive”. In addition, the compound was called inactive in test [8], in test [20] and in test [13].
`COC(=O)c1ccc(O)cc1`: the Potency entry in test [1], in test [2], in [3], in test [4], in test [5] and in test [6] was “inactive” throughout. In addition, the Potency result in [7], in test [9], in [10], in test [11], in test [12] and in [14] was “inactive” in each case. Besides, the Potency entry in test [15], in test [17], in test [18] and in test [19] was “inactive” in each case. The result in [8], in test [20] and in [13] was inactive. In [16], the max activation is -1.51% (inactive).
Turning to `CCc1cc(C(N)=S)ccn1`, the Potency result in test [1], in test [2], in test [3], in test [4], in test [5] and in [6] was “inactive” throughout. The Potency result in test [7], in test [9], in test [10], in test [11], in [12] and in test [14] was “inactive” throughout. In addition, the compound was classed as inactive in test [8] and in [13].
Consider `C/C=C/c1ccc(O)c(OC)c1`, for which the Potency result in test [1], in test [2], in test [3], in test [4], in test [5] and in test [6] was “inactive” throughout. Also, the Potency result in test [7], in [9], in test [10], in test [11], in test [12] and in test [14] was “inactive” throughout. In addition, the Potency result in test [15], in test [17], in test [18] and in test [19] was “inactive” each time. The result in [8], in test [20] and in [13] was inactive. The max activation in [16] was 6.95% (inactive).
In the case of `COC(=O)C1CCC(C(=O)OC)CC1` (centres undefined), the Potency result in test [1], in test [2], in [3], in test [4], in [5] and in test [6] was “inactive” throughout. The Potency result in test [7], in [9], in test [10], in test [11], in [12] and in test [14] was “inactive” each time. The Potency entry in test [15] and in [19] was “inactive” throughout. Moreover, the call in test [8], in test [20] and in test [13] was inactive.
`NC(=O)N/N=C/c1ccc([N+](=O)[O-])o1`: the Potency entry in test [1] is “inactive and 61.1 µM (active)”; in test [10], “inactive and 27.3 µM (active) and 26.6 µM (active)”; in [12], “inactive and 42.4 µM (active) and 29.8 µM (active)”; in test [14], “inactive and 58.4 µM (active)”; in test [15] it was “inactive and 7.7 µM (active)”. Further, the Potency result in test [2], in test [3], in test [4], in [5], in test [6] and in test [7] was “inactive” in each case. Also, the Potency result in [9], in test [17] and in test [19] was “inactive” in each case. For the same compound, the compound was classed as inactive in [8], in test [20] and in test [13]. The max activation in test [16] is -4.99% (inactive).

(Values after PubChem BioAssay (Tox21).)
